Among the test systems are EKVX NSCLC; SN12C renal; UO-31 renal; ACHN renal; CAKI-1 renal; A498 renal; CCRF-CEM leukemia; MOLT-4 leukemia; SR leukemia; TK-10 renal.
Holding throughout (test): NCI-60 one-dose screen, 48 h (100 = growth as untreated, 0 = no growth, -100 = all killed)
Common to all, as to settings: 10 µM unless noted

About 83,000 compounds went through this panel and 20% of them were active in at least one assay; those are over-represented in the sample as a whole.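 Activity criterion: percent growth below 10, measured after cells in 96-well plates were exposed to a single compound concentration for 48 hours.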 Unmarked numbers belong to inactive results. Activity calls are given as the source filed them.

For `COc1ccc(OC)c(NC(=O)c2cc3oc4ccccc4c3cc2O)c1`, the growth with EKVX NSCLC is 75.9%; in the test with SN12C renal it was 95%; in the test on UO-31 renal, 79.8%; with ACHN renal, 98.7%; in the test with CAKI-1 renal, 74.7%; in the test with A498 renal, 121%. Moreover, the growth in the test on CCRF-CEM leukemia was 99.4%; in the test on MOLT-4 leukemia, 117%; in the test on SR leukemia, 127%.

`Cc1nn(-c2ccc(Br)cc2)c2nc3c(nc12)C(=O)C(=O)c1ccccc1-3`: the growth in the test on EKVX NSCLC is 80%; in the test on SN12C renal it was 95.5%; in the test on TK-10 renal it was 140%; with ACHN renal it was 93.1%; with CAKI-1 renal, 94.9%; in the test on A498 renal, 106%.

As to `COc1ccc(C(=O)/C=C/c2c(Cl)nc3c(c(C)nn3-c3ccccc3)c2-c2ccc(Br)cc2)cc1`, the growth in the test on EKVX NSCLC was 109%; with SN12C renal it was 99.4%; with TK-10 renal it was 106%; in the test with ACHN renal, 101%; with CAKI-1 renal, 100%; with A498 renal it was 112%.

Regarding `Cn1cc(-c2csc(-c3cn(C)c4ncccc34)n2)c2cccnc21`, the growth in the test with EKVX NSCLC is 86.6%; in the test with SN12C renal, 93.1%; in the test on TK-10 renal, 92.2%; in the test on ACHN renal, 99.7%; in the test with CAKI-1 renal, 83.3%; in the test on A498 renal, 76.1%. The growth with CCRF-CEM leukemia is 87.3%; in the test with MOLT-4 leukemia it was 95.7%.

Turning to `Cc1c(C(N)=O)sc2c1c(=O)n(Cc1ccccc1)c1nnc(S(=O)(=O)CC(=O)Nc3ccc(Cl)cc3)n21`, the growth in the test with EKVX NSCLC is 43.6%; with SN12C renal, 56%; in the test with TK-10 renal it was 18%; in the test with ACHN renal, 10.1%; in the test with CAKI-1 renal, 68.2%; with A498 renal it was 22.6%.

With `Cc1cc(CC(=O)O)n(C)c1C(=O)c1ccc(Cl)cc1`, the growth in the test on EKVX NSCLC is 102%; in the test on SN12C renal, 109%; in the test with UO-31 renal, 104%; in the test on ACHN renal, 101%; in the test with CAKI-1 renal it was 96%; in the test with CCRF-CEM leukemia it was 95.6%. For the same compound, the growth in the test with MOLT-4 leukemia was 98.3%; with SR leukemia it was 107%.

With `N#Cc1ccc(NC(=O)Nc2ccc(Oc3ccc(NC(=O)Nc4ccc(C#N)cc4)cc3)cc2)cc1`, the growth in the test on EKVX NSCLC is 34.1%; with SN12C renal it was 39%; in the test on UO-31 renal, -25.7% (active); with ACHN renal, 23.1%; in the test on CAKI-1 renal, 33%; in the test with A498 renal it was 41.1%. Moreover, the values for the growth in the test on CCRF-CEM leukemia, in the test on MOLT-4 leukemia and in the test with SR leukemia were -13.7% (active), -58% (active) and 3.43% (active), respectively.

For the compound `COc1ccc2[nH]cc(/C=C3/C(=O)Nc4ccc(Cl)cc43)c2c1`, the growth in the test with EKVX NSCLC was 46.2%; in the test on SN12C renal, 76.6%; in the test with ACHN renal, 18.2%; in the test on CAKI-1 renal it was 26.6%; with A498 renal, 67.7%; in the test with CCRF-CEM leukemia it was 44.3%. Further, the results for the growth in the test on MOLT-4 leukemia and in the test with SR leukemia were 39.9% and 2.51% (active), respectively.

For `O=C(C=C=Nc1ccccc1)C(=O)N=C=Cc1ccccc1`, the growth in the test with EKVX NSCLC is 72.6%; with UO-31 renal, -51.3% (active); in the test on TK-10 renal it was -20.3% (active); in the test with ACHN renal it was -58.3% (active); in the test on CAKI-1 renal, 17.7%; with A498 renal, 102%. Also, the growth in the test with CCRF-CEM leukemia is -35.5% (active); in the test on MOLT-4 leukemia, -16.3% (active); in the test with SR leukemia, 3.67% (active).

With `CCCCN(CCCC)CCCOC(=O)c1ccc(N)cc1`, the growth was 94.3% in the test on EKVX NSCLC; 81.2% in the test with UO-31 renal; 103% in the test on TK-10 renal; 91.9% in the test with ACHN renal; 90.5% with CAKI-1 renal; 104% in the test with A498 renal. In addition, the results for the growth in the test with CCRF-CEM leukemia and with MOLT-4 leukemia were 96.8% and 93.2%, respectively.

In the case of `O=C(N1CCC(CN=c2cc3n(-c4ccc(Cl)cc4)c4ccccc4nc-3cc2Nc2ccc(Cl)cc2)CC1)N1CC1`, the growth in the test with EKVX NSCLC was -62.5% (active); in the test on SN12C renal, -76% (active); in the test with TK-10 renal it was -42.9% (active); in the test on ACHN renal it was -71.7% (active); with A498 renal, -59.9% (active); in the test on MOLT-4 leukemia, -22.6% (active). The growth in the test on SR leukemia was -74.5% (active).

With `O=C1OCCCCCCCCCC#Cc2ccccc21`, the growth was 115% with EKVX NSCLC; 113% with SN12C renal; 145% with ACHN renal; 97.1% in the test on CAKI-1 renal; 98.3% in the test with A498 renal; 85.7% in the test on MOLT-4 leukemia. For the same compound, in the test on SR leukemia, the growth was 87.4%.

For `CN(C)c1nc(-c2ccco2)n2nc(-c3ccco3)cc2n1`, the growth is 77% in the test on EKVX NSCLC; 93.4% with SN12C renal; 90.3% with TK-10 renal; 96.5% in the test on ACHN renal; 90.7% in the test with CAKI-1 renal; 79.9% in the test with A498 renal. The values for the growth with CCRF-CEM leukemia, in the test on MOLT-4 leukemia and in the test on SR leukemia were 93%, 97.3% and 73.8%, respectively.

Take `COc1cc2c(c(OC)c1OC)CCc1cnoc1-2`: the growth in the test with EKVX NSCLC is 112%; in the test on SN12C renal, 106%; in the test with TK-10 renal it was 111%; with ACHN renal it was 95.1%; with CAKI-1 renal it was 105%; in the test on A498 renal, 100%. In addition, the growth in the test on CCRF-CEM leukemia was 111%; in the test with MOLT-4 leukemia, 127%; with SR leukemia, 166%.

As for `CCCCOc1ccc(C(C)(C)c2ccc(OCCCC)cc2)cc1`, the growth in the test on EKVX NSCLC is 143%; in the test on SN12C renal, 100%; with TK-10 renal it was 107%; in the test with ACHN renal, 109%; in the test on A498 renal, 126%; in the test with CCRF-CEM leukemia, 97.7%. The growth in the test with MOLT-4 leukemia is 99.7%; in the test on SR leukemia, 92.6%.

Turning to `NC(N)=NC(N)=NCCCc1ccccc1`, the growth with EKVX NSCLC was 31.8% [100 µM]; in the test with UO-31 renal, 65.9% [100 µM]; with TK-10 renal, 63.3% [100 µM]; with ACHN renal, 65.8% [100 µM]; with CAKI-1 renal it was 63.7% [100 µM]; in the test on A498 renal, 68.3% [100 µM]. Moreover, the growth in the test with CCRF-CEM leukemia was 69.1% [100 µM]; with MOLT-4 leukemia it was 73.8% [100 µM].

On to `CC(=O)Nc1ccc2c(c1)Cc1c(F)c(F)c(F)c(F)c1-2`, for which the growth was 70.3% with EKVX NSCLC; 90.2% with SN12C renal; 87.5% in the test with ACHN renal; 86.6% in the test with CAKI-1 renal; 69.1% with A498 renal; 58.9% in the test on CCRF-CEM leukemia. The growth with MOLT-4 leukemia was 99.4%; in the test on SR leukemia, 52%.

Source of the values: PubChem BioAssay (NCI).
